Source: PubChem BioAssay (several laboratories)
Shown are actives, neighbours in structure and some others; about 1.5% of the full set was active somewhere.
EBV gp42 block: Epstein-Barr virus gp42 inhibitors, primary screen, biochemical, uHTS, fluorescence polarization | AID 1085, 2008 | inhibition, % (tested at 21.74 µM) | 220,000 tested, 0.42% active | Fluorescence polarization binding assay, mP read-out; in the data active means inhibition above about 50%
GLD-1 TGE inh: GLD-1/TGE RNA complex disruptors, primary screen, biochemical, fluorescence polarization; Female germline-specific tumor suppressor gld-1 (Caenorhabditis elegans), Q17339; purified GLD-1 + fluorescein TGE RNA; inhibition, % at 5.96 µM; 320,000 tested, 0.44% active; AID 2280, 2010;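 active means percent inhibition above a per-plate cutoff, the plate mean of test compounds plus 3 SD, cut at about 30% in these data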
Target sequence (Q17339 whole entry, looked up): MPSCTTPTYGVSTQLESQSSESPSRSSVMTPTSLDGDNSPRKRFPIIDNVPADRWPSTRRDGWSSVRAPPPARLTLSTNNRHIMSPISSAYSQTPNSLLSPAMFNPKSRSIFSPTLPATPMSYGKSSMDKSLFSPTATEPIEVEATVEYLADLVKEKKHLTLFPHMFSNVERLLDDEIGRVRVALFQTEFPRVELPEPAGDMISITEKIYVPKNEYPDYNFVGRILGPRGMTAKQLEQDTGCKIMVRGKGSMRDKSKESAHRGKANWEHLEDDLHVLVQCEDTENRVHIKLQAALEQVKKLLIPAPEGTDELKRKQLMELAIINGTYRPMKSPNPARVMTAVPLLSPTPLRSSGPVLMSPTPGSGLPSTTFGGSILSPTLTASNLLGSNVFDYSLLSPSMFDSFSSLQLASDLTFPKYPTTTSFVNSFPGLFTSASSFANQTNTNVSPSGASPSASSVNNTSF
MEX-5 binding: MEX-5 zinc finger RNA-binding disruptors – biochemical, C. elegans, fluorescence polarization, MLPCN library, primary screen; 300,000 tested, 0.38% active; MEX-5/FITC-TCR2 RNA binding; active compounds read low; activity score (negative = inhibition of binding), % at 10 µM; Zinc finger protein mex-5 (Caenorhabditis elegans), Q9XUB2; AID 1832, 2009;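 active means inhibition past about -25% in most replicates, and total fluorescence under double the plate's negative control median, limit read from the data; inconclusive means replicates evenly split on the limit, or fluorescence at least double controls; inactive means too little inhibition in most replicates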
Bcl-xL primary: inhibitors of human Bcl-xL, primary screen, biochemical, fluorescence polarization, HTS; Bcl-2-like protein 1 (Homo sapiens), Q07817; GST-Bcl-xL / FITC-Bim BH3 peptide fluorescence polarization; inhibition, % at 10.9 µM; 320,000 tested, 0.7% active; AID 2129, 2009;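 active means inhibition above the mean of all tested compounds plus 3 SD, cutoff set per campaign, cut at about 30% in these data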;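 further: inhibitors lower millipolarization by displacing the labeled peptide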
MCL1 BIM primary: inhibitors of MCL1 binding to BIM-BH3, primary screen, biochemical, fluorescence polarization; 320,000 tested, 0.68% active; AID 2057, 2009; inhibition, % at 10.9 µM; GST-MCL1 / FITC-Bim-BH3 fluorescence polarization;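 active means inhibition above the mean inhibition of all tested compounds plus 3 SD, set per campaign, cut at about 40% in these data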;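 further: higher means more loss of mP so more displacement of Bim peptide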
E coli Lon inh: inhibitors of E. coli Lon protease, primary screen, biochemical, fluorescence polarization | AID 602123, 2011 | P0A9M0 | inhibition, % at 7.94 µM | 360,000 tested, 0.42% active | purified E. coli Lon protease; in the data active means inhibition above about 13%, passing the limit was not always enough
A number is an active result; . = inactive; ? = inconclusive; / = no result given.

SMILES | EBV gp42 block | GLD-1 TGE inh | MEX-5 binding | Bcl-xL primary | MCL1 BIM primary | E coli Lon inh
CCCCNC(=O)CN(c1cccc(F)c1)S(C)(=O)=O | . | . | . | . | . | .
Cc1ccc(Nc2c([N+](=O)[O-])ccc3nonc23)c(C)c1 | / | . | . | 46 | . | .
CCN(CC)C(=O)CN1CCC(n2c(C)nc3cc(C(F)(F)F)ccc32)CC1 | . | . | . | 30.6 | . | .
Cc1nnc(NC(=O)CSc2cn(CCNC(=O)c3ccccc3)c3ccccc23)s1 | 54.5 | . | . | . | . | .
CC(=O)c1cc(NC(=O)c2cccc(C(F)(F)F)c2)c(=O)oc1/C=C/N(C)C | . | . | -36 | . | . | .
CCS(=O)(=O)Nc1ccc2c(c1)OCO2 | . | . | . | 41 | . | .
O=C(C1=NN(c2ccccc2)C2C(=O)N(c3cccc(Cl)c3)C(=O)C12)c1ccccc1 (stereo not given) | 74 | . | / | 32 | . | .
CC(C)OC(=O)CSc1nnc(-c2ccccn2)n1C | . | . | . | . | . | .
NC(=O)c1c(NC(=O)C2CCCO2)sc2c1CCC2 (stereo not given) | . | . | . | . | . | .
CCN1CCN(Cc2ccc(NC(=O)c3ccc(C)c(NC(=O)C[C@@H]4NC(=O)[C@H](Cc5ccccc5)NC4=O)c3)cc2C(F)(F)F)CC1 | . | . | . | . | . | .
Cn1cc(/C=C2\SC(=S)N(NC(=O)c3ccccc3Cl)C2=O)c2ccccc21 | 87.3 | . | / | 35.4 | . | .
CCSC1=N/C(=C\c2ccccc2)C(=O)N1 | . | . | -40 | . | . | .
Cn1ccnc1Sc1nc2ccccc2nc1NS(=O)(=O)c1ccccc1 | . | 38.8 | . | 34.4 | . | .
CCOC(=O)C1=C(C)NC2=C(C(=O)CC(C)(C)C2)C1c1cccc(C)n1 (stereo not given) | . | . | . | . | . | .
NC(=S)n1[nH]c(-c2ccc([N+](=O)[O-])cc2)c(N=Nc2cccc([N+](=O)[O-])c2)c1=O | 100 | / | . | / | / | .
CCCSc1ccc([C@@H]2[C@H]3C(=O)N(C)C(=O)[C@H]3[C@]3(C(=O)OC)CCCN23)cc1OC | / | . | / | / | / | .
CC(=O)N1c2ccc(S(=O)(=O)N3CCCC(C(=O)Nc4ccc(F)cc4)C3)cc2CC1C (stereo not given) | / | . | . | 73.1 | . | .
C=CCOc1ccc(C2C(C(=O)c3ccco3)=C(O)C(=O)N2CCCN(CC)CC)cc1 (stereo not given) | . | . | . | . | . | .
Cc1ccn(C(=O)c2ccc(NC(=O)C3CCCCC3)cc2)n1 | 181 | . | . | . | . | .
CCCCN1C(=O)/C(=C2/Sc3ccccc3N2C)S/C1=N\c1ncn[nH]1 | . | . | -69.2 | . | . | .
COCCCNC(=O)/C(C#N)=C/c1c(N2CCN(c3cccc(Cl)c3)CC2)nc2c(C)cccn2c1=O | / | . | . | . | . | .
O=C(O)c1ccc(-n2c(-c3cc(-c4ccco4)[nH]n3)n[nH]c2=S)cc1 | . | . | -92 | . | . | .
CC1=C/C(=C\c2ccc(Br)o2)C(=O)O1 | 51.0 | . | . | . | . | .
O=C(Nc1ccc(S(=O)(=O)Nc2nccs2)cc1)c1ccc(N2C(=O)c3ccccc3C2=O)cc1 | . | . | -29.1 | . | . | .
Cc1cc2oc(=O)cc(CN3CCOCC3)c2cc1C(C)C | / | . | . | . | . | .
SMILES | EBV gp42 block | GLD-1 TGE inh | MEX-5 binding | Bcl-xL primary | MCL1 BIM primary | E coli Lon inh
CCOC(=O)NC(=O)/C(C#N)=C\Nc1ccc(Cl)cc1Cl | . | . | . | . | . | .
Cc1c(N=Nc2c(-c3ccc([N+](=O)[O-])cc3)[nH]n(C(N)=S)c2=O)cccc1[N+](=O)[O-] | 109 | / | / | / | / | .
CN(C)S(=O)(=O)c1cc(NC(=O)CN2CCCc3ccccc32)ccc1Cl | . | . | . | . | . | .
COc1cc(NCCCCCCN)c2ncccc2c1OC | / | / | / | / | / | .
Cc1ccc(N=Nc2ccc(C)cc2NC(=O)Nc2ccccc2F)cc1 | . | . | . | . | . | .
CCN(CC)C(=O)Cc1ccccc1 | . | . | . | . | . | .
Nc1nc(-c2ccccc2)[nH]c(=O)c1N | . | . | -26 | . | . | .
O=C(Nc1ccc(-n2cnnn2)cc1)C1CCC1 | 89 | . | . | . | . | .
O=C(COC(=O)c1ccc(NS(=O)(=O)c2cccs2)cc1)NCc1ccco1 | 67 | . | . | . | . | .
COc1ccccc1/C=C(\C#N)C(=O)Nc1ccc(S(N)(=O)=O)cc1 | . | . | . | . | . | .
Cc1cccc(NC(=O)Nc2c(C)n(C)n(-c3ccccc3)c2=O)c1 | / | . | . | . | . | .
CCOC(=O)COn1c(=O)c(-c2cc3ccccc3o2)[n+]([O-])c2ccccc21 | . | . | -36.9 | . | . | .
Cc1[nH]nc(N)c1-c1ccc(Cl)cc1 | . | . | . | . | . | .
CC(=O)NN1C(=O)/C(=C\c2ccccc2)SC1=S | / | . | . | . | . | .
Cc1nc(S/C(=C\c2ccc(OCc3ccccc3Cl)cc2)C(=O)O)n[nH]1 | . | . | / | . | . | .
Cc1cccc(NC(=O)CSc2nnnn2C)n1 | 75 | . | . | . | . | .
CCN(CC)c1ccc2cc(S(=O)(=O)c3ccc(C)cc3)c(=O)oc2c1 | 142 | . | -77 | . | . | .
CCn1nc(NC(=O)CC(C)C)c2cc3cccc(C)c3nc21 | / | . | . | 136.8 | . | .
CCC(C)[C@@H](N)C(=O)N/N=C/c1cccc2nccnc12 (stereo not given in full) | . | . | -41 | . | . | /
Cc1ccc(CNC(=O)CCc2c(C)nn(-c3ccc(N4CCOCC4)nn3)c2C)cc1 | / | . | . | . | . | .
COC(=O)c1ccc2c(c1)C(C)(C)C(/C=C/c1ccccc1O)=[N+]2C | . | 39.7 | ? | . | . | .
CCC(=O)c1c[nH]c(C(=O)NCc2cccs2)c1 | . | . | . | . | . | .
O=C(CSc1ncccn1)N/N=C/c1cccc(OC2CSC2)c1 | . | . | . | . | . | .
COCCNC(=O)CSc1ccc(-c2nc3ccccc3[nH]2)cn1 | / | . | . | 61.4 | . | .
CCCCS(=O)(=O)C1CCS(=O)(=O)C1 (stereo not given) | . | . | . | . | . | .
COc1ccccc1Oc1ccc(NC(=O)c2ccc(Cl)cc2)cc1 | . | . | . | . | . | .
Cc1c(S(=O)(=O)c2ccccn2)c(N)n(Cc2ccccc2)c1C | . | . | . | 55 | 47 | .
O=C1/C(=C/c2ccc(Br)cc2)Oc2cc(O)ccc21 | / | 75.8 | -39.8 | . | . | .
